Experimental data taken from PubChem BioAssay AID1159580 (chemical genetic matrix, 2015).
The whole screen tested about 5,500 compounds, of which about 2,000 (36%) were called active. Not shown: some 18% with an inconclusive outcome. No stated cut-off is given here; in the data, active means normalized growth mostly below about 0.91 (no sharp cut-off); inconclusive means no clear call, values can overlap the other calls; inactive means mostly above about 0.92. Some of the results follow.

Assay: chemical genetic growth profiling, strain panel (AID 1159580);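 further: tested at 20 µM; growth read once vehicle control cultures reached saturation at 30 °C; 1 = growth at the plate median or of vehicle wells; lower values mean less growth of the strain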
Conditions: S. cerevisiae deletion strains, growth OD
[1] = locus YHR030C, strain SLT2, active compounds read low
[2] = locus YHR079C, strain IRE1, active compounds read low
[3] = locus YJL095W, strain BCK1, active compounds read low
[4] = locus YJR066W, strain TOR1, active compounds read low
[5] = locus YLR113W, strain HOG1, active compounds read low
[6] = locus YNL183C, strain NPR1, active compounds read low
[7] = locus YOR231W, strain MKK1, active compounds read low
[8] = locus YPL256C, strain CLN2, active compounds read low

Measured: normalized growth

CC(=O)Nc1ccc(S(=O)(=O)Nc2onc(C)c2C)cc1
inactive: locus YAL021C, strain ccr4, active compounds read low 0.984 | locus YAL026C, strain drs2, active compounds read low 0.976 | locus YAL030W, strain snc1, active compounds read low 0.98 | locus YBL061C, strain skt5, active compounds read low 0.969 | locus YBR009C, strain hhf1, active compounds read low 0.959 | locus YBR023C, strain chs3, active compounds read low 0.97 | locus YBR171W, strain sec66, active compounds read low 0.965 | locus YBR231C, strain swc5, active compounds read low 0.981 | locus YBR279W, strain paf1, active compounds read low 0.968 | locus YCL011C, strain gbp2, active compounds read low 0.973 | locus YCL016C, strain dcc1, active compounds read low 0.969 | locus YCL061C, strain MRC1, active compounds read low 0.985 | locus YCL069W, strain vba3, active compounds read low 0.972 | locus YCR088W, strain abp1, active compounds read low 0.965 | locus YDL005C, strain med2, active compounds read low 0.969 | locus YDL040C, strain nat1, active compounds read low 0.969 | locus YDR001C, strain nth1, active compounds read low 0.963 | locus YDR069C, strain doa4, active compounds read low 0.962 | locus YDR137W, strain rgp1, active compounds read low 0.959 | locus YDR159W, strain sac3, active compounds read low 0.946 | locus YDR195W, strain ref2 0.948 | locus YDR297W, strain sur2, active compounds read low 0.967 | locus YDR334W, strain swr1, active compounds read low 0.975 | locus YDR335W, strain msn5, active compounds read low 0.972 | locus YDR392W, strain spt3, active compounds read low 0.929 | locus YEL003W, strain gim4, active compounds read low 0.974 | locus YEL037C, strain rad23, active compounds read low 0.971 | locus YEL061C, strain CIN8 (second series), active compounds read low 0.956 | locus YER015W, strain faa2, active compounds read low 0.986 | locus YER016W, strain bim1, active compounds read low 0.96 | locus YER111C, strain swi4, active compounds read low 0.975 | locus YER155C, strain BEM2 (second series), active compounds read low 0.971 | locus YFR010W, strain ubp6, active compounds read low 0.959 | locus YGL167C, strain pmr1, active compounds read low 0.968 | locus YGL173C, strain kem1, active compounds read low 0.969 | locus YGL227W, strain vid30, active compounds read low 0.966 | locus YGL240W, strain doc1, active compounds read low 0.981 | locus YGL253W, strain hxk2, active compounds read low 0.994 | locus YHR013C, strain ard1, active compounds read low 0.963 | locus YHR027C, strain rpn1, active compounds read low 0.989 | [1] 0.975 | [2] 0.968 | locus YHR142W, strain chs7, active compounds read low 0.965 | locus YJL092W, strain hpr5, active compounds read low 0.971 | locus YJL095W, strain BCK1 (second series), active compounds read low 0.975 | [3] 1 | locus YJL115W, strain asf1, active compounds read low 0.964 | locus YJL129C, strain trk1, active compounds read low 0.983 | locus YJL154C, strain vps35, active compounds read low 0.965 | locus YJL164C, strain tpk1, active compounds read low 0.982 | locus YJL166W, strain qcr8, active compounds read low 0.983 | locus YJL187C, strain SWE1, active compounds read low 0.97 | [4] 0.908 | locus YKL160W, strain elf1, active compounds read low 0.984 | locus YKR026C, strain gcn3, active compounds read low 0.967 | locus YKR091W, strain srl3, active compounds read low 0.977 | locus YLL001W, strain dnm1, active compounds read low 0.951 | locus YLL026W, active compounds read low 0.961 | locus YLL041C, strain sdh2, active compounds read low 0.978 | locus YLR027C, strain aat2, active compounds read low 0.973 | [5] 0.975 | locus YLR221C, strain rsa3, active compounds read low 0.987 | locus YLR258W, strain gsy2, active compounds read low 0.971 | locus YLR262C, strain YPT6 (second series), active compounds read low 0.98 | locus YLR320W, strain mms22, active compounds read low 0.972 | locus YLR342W, strain FKS1, active compounds read low 0.974 | locus YLR357W, strain rsc2, active compounds read low 0.951 | locus YLR370C, strain arc18, active compounds read low 0.957 | locus YLR384C, strain iki3, active compounds read low 0.962 | locus YML120C, strain ndi1, active compounds read low 0.988 | locus YMR058W, strain fet3, active compounds read low 0.971 | locus YMR125W, strain sto1, active compounds read low 0.937 | locus YMR129W, active compounds read low 0.979 | locus YMR205C, strain PFK2, active compounds read low 0.936 | locus YMR231W, strain pep5, active compounds read low 0.969 | locus YNL071W, strain lat1, active compounds read low 0.975 | [6] 0.926 | locus YNL209W, strain ssb2, active compounds read low 0.975 | locus YNL248C, strain rpa49, active compounds read low 1.02 | locus YNL322C, strain KRE1 (second series), active compounds read low 0.98 | locus YNR049C, strain mso1, active compounds read low 0.969 | locus YOR001W, strain rrp6, active compounds read low 0.985 | locus YOR070C, strain gyp1, active compounds read low 0.977 | locus YOR080W, strain dia2, active compounds read low 0.954 | locus YOR083W, strain WHI5, active compounds read low 0.997 | locus YOR106W, strain vam3, active compounds read low 0.996 | [7] 0.989 | locus YOR265W, strain rbl2, active compounds read low 0.973 | locus YOR270C, strain vph1, active compounds read low 0.922 | locus YOR290C, strain snf2, active compounds read low 0.964 | locus YPL051W, strain arl3, active compounds read low 0.985 | locus YPL078C, strain atp4, active compounds read low 0.981 | locus YPL106C, strain sse1, active compounds read low 0.97 | locus YPL240C, strain hsp82, active compounds read low 0.99 | [8] 0.955

Cc1ccc(-c2csc(-c3ccncc3)n2)cc1
inactive: locus YBL105C, strain PKC1, active compounds read low 0.928 | locus YBR135W, strain CKS1, active compounds read low 0.903 | locus YBR136W, strain MEC1, active compounds read low 0.912 | locus YBR160W, strain CDC28, active compounds read low 0.909 | locus YDL017W, strain CDC7, active compounds read low 0.922 | locus YDL028C, strain MPS1, active compounds read low 0.898 | locus YDL108W, strain KIN28, active compounds read low 0.914 | locus YDL214C, strain PRR2, active compounds read low 0.781 | locus YDR052C, strain DBF4, active compounds read low 0.938 | locus YDR054C, strain cdc34, active compounds read low 0.879 | locus YDR226W, strain ADK1, active compounds read low 0.905 | locus YFL009W, strain cdc4, active compounds read low 0.89 | locus YFL029C, strain CAK1, active compounds read low 0.89 | locus YFR003C, strain YPI1, active compounds read low 0.921 | locus YFR019W, strain FAB1, active compounds read low 0.859 | locus YGR040W, strain KSS1, active compounds read low 0.718 | locus YGR052W, strain FMP48, active compounds read low 0.717 | [2] 0.674 | locus YHR082C, strain KSP1, active compounds read low 0.747 | locus YHR205W, strain SCH9, active compounds read low 0.72 | locus YIL147C, strain SLN1, active compounds read low 0.915 | locus YJL128C, strain PBS2, active compounds read low 0.919 | locus YJL157C, strain FAR1, active compounds read low 0.764 | locus YJR016C, strain ILV3, active compounds read low 0.922 | locus YJR066W, strain TOR1 (second series), active compounds read low 0.753 | [4] 0.53 | locus YKL048C, strain ELM1, active compounds read low 0.928 | locus YKL067W, strain YNK1, active compounds read low 0.758 | locus YKL101W, strain HSL1, active compounds read low 0.872 | locus YKL203C, strain TOR2, active compounds read low 0.782 | locus YLR133W, strain CKI1, active compounds read low 0.837 | locus YLR403W, strain SFP1, active compounds read low 0.706 | locus YML070W, strain DAK1, active compounds read low 0.788 | locus YMR001C, strain CDC5, active compounds read low 0.91 | locus YMR205C, strain PFK2 (second series), active compounds read low 0.771 | locus YNL006W, strain LST8, active compounds read low 0.925 | locus YNL020C, strain ARK1, active compounds read low 0.842 | locus YNL161W, strain CBK1, active compounds read low 0.909 | [6] 0.672 | locus YNL207W, strain RIO2, active compounds read low 0.905 | locus YNL222W, strain SSU72, active compounds read low 0.897 | locus YNL307C, strain MCK1 (second series), active compounds read low 0.773 | locus YOL136C, strain PFK27, active compounds read low 0.814 | locus YOR061W, strain CKA2, active compounds read low 0.89 | locus YOR119C, strain RIO1, active compounds read low 0.719 | [7] 0.691 | locus YOR329C, strain SCD5, active compounds read low 0.92 | locus YPL153C, strain RAD53, active compounds read low 0.688 | locus YPL209C, strain IPL1, active compounds read low 0.913 | locus YPR025C, strain CCL1, active compounds read low 0.914 | locus YPR106W, strain ISR1, active compounds read low 0.924 | locus YPR111W, strain DBF20, active compounds read low 0.902 | strain NNK1, active compounds read low 0.911
active: locus YAR019C, strain CDC15, active compounds read low 0.888 | locus YDL101C, strain DUN1, active compounds read low 0.912 | locus YDL132W, strain cdc53, active compounds read low 0.891 | locus YDR477W, strain SNF1, active compounds read low 0.68 | locus YER123W, strain YCK3, active compounds read low 0.615 | locus YER133W, strain GLC7, active compounds read low 0.661 | locus YFR028C, strain CDC14, active compounds read low 0.89 | locus YGR092W, strain DBF2, active compounds read low 0.441 | [1] 0.423 | [3] 0.374 | locus YKL193C, strain SDS22, active compounds read low 0.879 | [5] 0.653 | locus YMR277W, strain FCP1, active compounds read low 0.865 | locus YOL078W, strain AVO1, active compounds read low 0.866 | locus YPL031C, strain PHO85, active compounds read low 0.649 | locus YPL204W, strain HRR25, active compounds read low 0.618 | [8] 0.697 | strain TSCII, active compounds read low 0.873
